Measured values taken from the supplement of paper PMC4840960.
Counter-ions that a name gives are not always drawn. ± gives the standard deviation of the averaged measurements.

Test system: E18 rat cortical neuron-glia co-culture
Assay: fiber score / MBP score (myelination specific beyond OL differentiation) (ratio); higher = more myelination-specific MBP alignment
Conditions: 5 µM; treatment time: 8 days (DIV5-DIV13)
How it was run: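 Papain-dissociated primary E18 rat cortical co-cultures, plated at 20,000 cells/well on poly-d-lysine/laminin 96-well plates, were exposed to library compounds at 1 or 5 µM in myelination medium between DIV5 and DIV13. Following fixation in 4 % paraformaldehyde, cultures were stained for MBP, Olig2 and DAPI, and four 10X fields per well were analysed in duplicate wells. Values are the ratio of fiber score (continuous MBP fiber length per Olig2+ nucleus) to MBP score (thresholded MBP area × intensity per Olig2+ nucleus).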

| Structure (SMILES) | fiber score / MBP score |
| --- | --- |
| CO/N=C(\C(=O)N[C@@H]1C(=O)N2C(C(=O)O)=C(COC(N)=O)CS[C@H]12)c1ccco1 [Cefuroxime] | 0.663 |
| CCN1CCN(c2cc3c(cc2F)c(=O)c(C(=O)O)cn3C2CC2)CC1 [Enrofloxacin] | 0.516 |
| COC(=O)[C@H](c1ccccc1Cl)N1CCc2sccc2C1 [Clopidogrel] | 0.858 |
| c1ccc2[nH]c(-c3cscn3)nc2c1 [Thiabendazole] | 0.885 |
| Cn1nnc2c(C(N)=O)ncn2c1=O [Temozolomide] | 0.773 |
| NC(N)=Nc1nc(CSCC/C(N)=N/S(N)(=O)=O)cs1 [Famotidine] | 0.752 |
| CC(CN1c2ccccc2Sc2ccccc21)N(C)C (stereo not given) [Promethazine] | 0.931 |
| CCCNC(=O)NS(=O)(=O)c1ccc(Cl)cc1 [Chlorpropamide] | 1.05 |
| CCN1CCN(C(=O)N[C@@H](C(=O)N[C@@H]2C(=O)N3[C@@H]2SC(C)(C)[C@@H]3C(=O)O)c2ccccc2)C(=O)C1=O [Piperacillin] | 0.948 |
| O=C(O[C@@H]1Cc2c(O)cc(O)cc2O[C@@H]1c1cc(O)c(O)c(O)c1)c1cc(O)c(O)c(O)c1 [Epigallocatechin gallate] | 1.01 |
| COc1nc(C)nc(Cl)c1NC1=NCCN1 [Moxonidine] | 0.82 |
| C[C@H]1c2cccc(O)c2C(=O)C2=C(O)[C@]3(O)C(=O)C(C(N)=O)=C(O)[C@@H](N(C)C)[C@@H]3[C@@H](O)[C@@H]21 [Doxycycline] | 0.815 |
| Oc1ccc(C2CNCCc3c2cc(O)c(O)c3Cl)cc1 (stereo not given) [Fenoldopam] | 0.611 |
| CCCSc1ccc2[nH]c(NC(=O)OC)nc2c1 [Albendazole] | 0.0787 |
| CC(=O)Oc1ccccc1C(=O)Nc1ncc([N+](=O)[O-])s1 [Nitazoxanide] | 1.61 |
| CC1=Nc2ccc(Cl)cc2S(=O)(=O)N1 [Diazoxide] | 0.573 |
| COc1ccc2c3c1O[C@H]1C[C@@H](O)C=C[C@@]31CCN(C)C2 [Galantamine] | 0.673 |
| CO/N=C(\C(=O)N[C@@H]1C(=O)N2C(C(=O)O)=C(COC(C)=O)CS[C@H]12)c1csc(N)n1 [Cefotaxime] | 0.671 |
| C[C@@H](c1ncncc1F)[C@](O)(Cn1cncn1)c1ccc(F)cc1F [Voriconazole] | 0.824 |

| Structure (SMILES) | fiber score / MBP score |
| --- | --- |
| C[C@@H]1C[C@H]2[C@@H]3CCC4=CC(=O)C=C[C@]4(C)[C@@]3(F)[C@@H](O)C[C@]2(C)[C@@]1(O)C(=O)CO [Dexamethazone] | 0.845 |
| C=CC1=C(C(=O)O)N2C(=O)[C@@H](NC(=O)/C(=N\OCC(=O)O)c3csc(N)n3)[C@H]2SC1 [Cefixime] | 1.4 |
| CN(C)CCOC(c1ccccc1)c1ccccc1 [Diphenhydramine] | 0.525 |
| Cn1cnc([N+](=O)[O-])c1Sc1ncnc2[nH]cnc12 [Azathioprine] | 0.822 |
| N=C(N)N [Guanidine] | 0.71 |
| O=C1c2c(O)cc(O)cc2OC(c2ccc(O)c(O)c2)C1O (stereo not given) [Taxifolin] | 0.943 |
| CN(C)CCC=C1c2ccccc2COc2ccccc21 [Doxepin] | 0.732 ± 0.042 |
| Fc1ccc([C@@H]2CCNC[C@H]2COc2ccc3c(c2)OCO3)cc1 [Paroxetine] | 1.08 ± 0.16 |
| CCN1CC(CCN2CCOCC2)C(c2ccccc2)(c2ccccc2)C1=O (stereo not given) [Doxapram] | 0.769 |
| CCN1CCC[C@H]1CNC(=O)c1c(O)c(Cl)cc(Cl)c1OC [Raclopride] | 0.709 |
| CC[C@@H]1C(=O)OC[C@@H]1Cc1cncn1C [Pilocarpine] | 0.782 |
| CC1CCN(CCCC(=O)c2ccc(F)cc2)CC1 [Melperone hydrochloride] | 0.519 |
| CCCCN1CCCCC1C(=O)Nc1c(C)cccc1C (stereo not given) [Bupivacaine] | 0.575 |
| CC(C)Cc1ccc(C(C)C(=O)O)cc1 (stereo not given) [Ibuprofen] | 0.833 |
| COc1cc(C)c(Cc2cnc(N)nc2N)cc1OC [Ormetoprim] | 0.726 |
| CCCc1cc(=O)[nH]c(=S)[nH]1 [Propylthiouracil] | 0.854 |
| C#C[C@]1(O)CC[C@H]2[C@@H]3CCc4cc(O)ccc4[C@H]3CC[C@@]21C [Ethinyl Estradiol] | 0.958 |
| NCCc1ccc(O)c(O)c1 [Dopamine] | 1.06 |
| C[C@H](CS)C(=O)N1CCC[C@H]1C(=O)O [Captopril] | 0.704 |

Test system: E18 rat cortical neuron-glia co-culture
Assay: myelination (MBP fiber length per Olig2+ nucleus), % of 1 µM DAPT response (DMSO = 0) (% of DAPT); higher = more myelination, active = 50 or more
Conditions: 1 µM; treatment time: 8 days (DIV5-DIV13)
How it was run: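 Myelination, expressed as continuous straight MBP fiber length per Olig2+ nucleus, was normalised to 0.1 % DMSO as 0 and a 1 µM positive control as 100. The cultures were primary E18 rat cortical co-cultures dissociated with papain and plated at 20,000 cells/well on poly-d-lysine/laminin-coated 96-well plates. They received library compounds at 1 or 5 µM in myelination medium between DIV5 and DIV13. Analysis covered four 10X fields per well in duplicate wells after 4 % paraformaldehyde fixation and immunostaining for MBP and Olig2 with DAPI.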

| Structure (SMILES) | myelination |
| --- | --- |
| CO/N=C(\C(=O)N[C@@H]1C(=O)N2C(C(=O)O)=C(COC(N)=O)CS[C@H]12)c1ccco1 [Cefuroxime] | -44.2 (inactive) |
| CCN1CCN(c2cc3c(cc2F)c(=O)c(C(=O)O)cn3C2CC2)CC1 [Enrofloxacin] | -5.04 (inactive) |
| COC(=O)[C@H](c1ccccc1Cl)N1CCc2sccc2C1 [Clopidogrel] | -6.76 (inactive) |
| c1ccc2[nH]c(-c3cscn3)nc2c1 [Thiabendazole] | 0.461 (inactive) |
| Cn1nnc2c(C(N)=O)ncn2c1=O [Temozolomide] | -29.3 (inactive) |
| NC(N)=Nc1nc(CSCC/C(N)=N/S(N)(=O)=O)cs1 [Famotidine] | -13.8 (inactive) |
| CC(CN1c2ccccc2Sc2ccccc21)N(C)C (stereo not given) [Promethazine] | -18.8 (inactive) |
| CCCNC(=O)NS(=O)(=O)c1ccc(Cl)cc1 [Chlorpropamide] | -30.5 (inactive) |
| CCN1CCN(C(=O)N[C@@H](C(=O)N[C@@H]2C(=O)N3[C@@H]2SC(C)(C)[C@@H]3C(=O)O)c2ccccc2)C(=O)C1=O [Piperacillin] | -13.4 (inactive) |
| O=C(O[C@@H]1Cc2c(O)cc(O)cc2O[C@@H]1c1cc(O)c(O)c(O)c1)c1cc(O)c(O)c(O)c1 [Epigallocatechin gallate] | -23.8 (inactive) |
| COc1nc(C)nc(Cl)c1NC1=NCCN1 [Moxonidine] | -10.8 (inactive) |
| C[C@H]1c2cccc(O)c2C(=O)C2=C(O)[C@]3(O)C(=O)C(C(N)=O)=C(O)[C@@H](N(C)C)[C@@H]3[C@@H](O)[C@@H]21 [Doxycycline] | -18.2 (inactive) |
| Oc1ccc(C2CNCCc3c2cc(O)c(O)c3Cl)cc1 (stereo not given) [Fenoldopam] | -10.8 (inactive) |
| CCCSc1ccc2[nH]c(NC(=O)OC)nc2c1 [Albendazole] | 112 |
| CC(=O)Oc1ccccc1C(=O)Nc1ncc([N+](=O)[O-])s1 [Nitazoxanide] | 4.89 (inactive) |
| CC1=Nc2ccc(Cl)cc2S(=O)(=O)N1 [Diazoxide] | 5.81 (inactive) |
| COc1ccc2c3c1O[C@H]1C[C@@H](O)C=C[C@@]31CCN(C)C2 [Galantamine] | -60.3 (inactive) |
| CO/N=C(\C(=O)N[C@@H]1C(=O)N2C(C(=O)O)=C(COC(C)=O)CS[C@H]12)c1csc(N)n1 [Cefotaxime] | -9.49 (inactive) |
| C[C@@H](c1ncncc1F)[C@](O)(Cn1cncn1)c1ccc(F)cc1F [Voriconazole] | -40.5 (inactive) |

| Structure (SMILES) | myelination |
| --- | --- |
| C[C@@H]1C[C@H]2[C@@H]3CCC4=CC(=O)C=C[C@]4(C)[C@@]3(F)[C@@H](O)C[C@]2(C)[C@@]1(O)C(=O)CO [Dexamethazone] | -1.63 (inactive) |
| CN(C)CCOC(c1ccccc1)c1ccccc1 [Diphenhydramine] | -12.1 (inactive) |
| Cn1cnc([N+](=O)[O-])c1Sc1ncnc2[nH]cnc12 [Azathioprine] | -10.3 (inactive) |
| N=C(N)N [Guanidine] | -7.42 (inactive) |
| O=C1c2c(O)cc(O)cc2OC(c2ccc(O)c(O)c2)C1O (stereo not given) [Taxifolin] | -33.2 (inactive) |
| CN(C)CCC=C1c2ccccc2COc2ccccc21 [Doxepin] | -6.24 (inactive) |
| Fc1ccc([C@@H]2CCNC[C@H]2COc2ccc3c(c2)OCO3)cc1 [Paroxetine] | -13.8 (inactive) |
| CCN1CC(CCN2CCOCC2)C(c2ccccc2)(c2ccccc2)C1=O (stereo not given) [Doxapram] | -10.9 (inactive) |
| CCN1CCC[C@H]1CNC(=O)c1c(O)c(Cl)cc(Cl)c1OC [Raclopride] | 18.4 (inactive) |
| CC[C@@H]1C(=O)OC[C@@H]1Cc1cncn1C [Pilocarpine] | -24.8 (inactive) |
| CC1CCN(CCCC(=O)c2ccc(F)cc2)CC1 [Melperone hydrochloride] | -4.39 (inactive) |
| CCCCN1CCCCC1C(=O)Nc1c(C)cccc1C (stereo not given) [Bupivacaine] | -11.2 (inactive) |
| CC(C)Cc1ccc(C(C)C(=O)O)cc1 (stereo not given) [Ibuprofen] | -7.57 (inactive) |
| COc1cc(C)c(Cc2cnc(N)nc2N)cc1OC [Ormetoprim] | -31.5 (inactive) |
| CCCc1cc(=O)[nH]c(=S)[nH]1 [Propylthiouracil] | -9.29 (inactive) |
| C#C[C@]1(O)CC[C@H]2[C@@H]3CCc4cc(O)ccc4[C@H]3CC[C@@]21C [Ethinyl Estradiol] | -18.3 (inactive) |
| NCCc1ccc(O)c(O)c1 [Dopamine] | 5.4 (inactive) |
| C[C@H](CS)C(=O)N1CCC[C@H]1C(=O)O [Captopril] | -9.04 (inactive) |
